Data: PubChem BioAssay AID990 (National Center for Advancing Translational Sciences (NCATS), 2007)
Activity calls are given as the source filed them.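 Rule for the calls: active = compound that made reporter-free parental cells show up as glowing objects under laser imaging, so likely a fluorescent false positive; inactive = the rest.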

assay: Parental Cell Counter Screen Assay for Epigenetic Modulators; conditions: parental c127i cells, compound fluorescence imaging, 30 h
Summary of the method: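 Parental murine c127i mammary cells, lacking the integrated GFP reporter, incubated with compound 30 hours at 37 C. After PBS washes, fluorescent objects 20–120 um were counted by laser-scanning microplate cytometry.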

Compound	outcome
Cc1ccc2ccc(C(Nc3cccc(Cl)c3)c3ccccn3)c(O)c2n1 (configuration not stated)	inactive
CCNc1nc(NCC)nc(-n2nc(C)cc2C)n1	inactive
COc1ccc(C)cc1NC(c1ccccn1)c1ccc2cccnc2c1O (configuration not stated)	inactive
Oc1c(C(Nc2ccccn2)c2ccco2)cc(Cl)c2cccnc12 (configuration not stated)	inactive
O=C1OCCC1Sc1cccc2cccnc12 (configuration not stated)	inactive
CCOCc1ccc(O)c2ncccc12	inactive
O=C(CC(c1ccco1)S(=O)(=O)c1ccccc1)c1ccc(F)cc1 (configuration not stated)	inactive
